Measurements as given in PubChem BioAssay AID652029 (The Scripps Research Institute Molecular Screening Center, 2013).
The list shows a part of the results. Unmarked numbers belong to inactive results. Active and inactive are the calls of the source.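 Rule for the calls: active = inhibition of LYPLA2 enzyme probe labeling above about 50% (limit read from the data); inactive = inhibition below that limit.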

Molecular target: Acyl-protein thioesterase 2 (Homo sapiens) (UniProt O95372)
Test: blockade of human LYPLA2 probe labeling – gel-based competitive ABPP, fluorescence, assay provider, late-stage follow-up (AID 652029);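 note: loss of FP-Rh probe labeling of the LYPLA2 gel band measured as band density; 0% = DMSO only control band and 100% = blank gel background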
Conditions: rhLYPLA2 in mouse brain proteome, gel ABPP FP-Rh; at 20 µM; hits give high values

Chain of Acyl-protein thioesterase 2 (Homo sapiens) (O95372 whole entry, looked up): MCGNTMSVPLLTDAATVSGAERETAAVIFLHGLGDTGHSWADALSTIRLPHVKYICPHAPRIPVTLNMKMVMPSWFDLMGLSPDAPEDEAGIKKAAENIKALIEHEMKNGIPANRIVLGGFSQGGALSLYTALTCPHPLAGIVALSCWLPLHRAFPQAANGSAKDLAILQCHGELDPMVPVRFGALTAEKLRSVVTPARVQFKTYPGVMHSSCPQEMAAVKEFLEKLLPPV

Row | Compound | inhibition
1 | O=C(CCCN1C(=O)c2cccc3cccc(c23)C1=O)N1CCN(Cc2ccc3c(c2)OCO3)CC1 | 25%
2 | CC(=O)c1ccc(N2CCN(C(=O)C3CCN(S(=O)(=O)c4ccc5c(c4)CC(C)N5C(=O)C4CC4)CC3)CC2)cc1 (stereo not given) | 70% (active)
3 | COc1ccc(N2CCN(C(=O)c3ccc(N4CCCCS4(=O)=O)cc3)CC2)cc1 | 49%
4 | CCC(=O)c1ccc(OCC(O)CN2CCN(c3cccc(C(F)(F)F)c3)CC2)cc1 (stereo not given) | 18%
5 | O=C1C2CCCN2C(=O)N1CCCCN1CCN(c2cccc(C(F)(F)F)c2)CC1 (stereo not given) | 44%
